Most compounds without a hit are left out; they make up all but 2.2% or so of the library.
FUS yeast rescue = rescues growth of FUS-expressing yeast | S. cerevisiae FUS-expressing, growth rescue, OD600, 24 h | Potency, µM (doses to about 76.6 µM), actives largely listed as activators | hit rate 0.24% among 390,000 | AID 1347120; note: nearly all actives have a fitted effect of over 55% in size
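Compound concentration series was pinned onto galactose-induced FUS-expressing yeast seeded at OD 0.005. Plates sat 24hr at 30C; absorbance at 600 nm gave growth. DMSO served as background control.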
TDP43 rescue = rescues yeast growth from TDP-43 toxicity. Potency, µM (series often up to 46.1 µM), hits mostly activators. hit rate 1.8% among 410,000. TDP-43 expressing yeast growth rescue, BacTiter-Glo, 24 h; note: nearly all actives have a fitted effect of over 50% in size
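In this qHTS, compounds that restore growth of yeast expressing TDP-43 appear as activators. Cells (OD600=0.02, galactose medium, raffinose-pregrown) are incubated with compound 24 hr at 30 deg C and growth is quantified by BacTiter-Glo.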
Mito fusion yeast = mitochondrial division inhibition or fusion activation. S. cerevisiae fusion-defective mutant growth rescue, CellTiterGlo 48 h. Potency, µM (series often up to 46.1 µM), actives largely listed as activators. hit rate 0.23% among 320,000. AID 485298; note: nearly all actives have a fitted effect of over 45% in size
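Growth-rescue viability read-out: after 48 h at the non-permissive 37C in glycerol/ethanol YPEG, yeast mitochondrial fusion mutants are measured by CellTiterGlo luminescence; compounds (23 nl pinned per well) restoring growth score as division inhibitors or fusion activators.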
aSyn yeast inh = inhibitors of alpha-synuclein toxicity in yeast; hit rate 0.14% among 370,000; AID 652106; Yeast expressing alpha-synuclein, growth rescue, BacTiter-Glo, 24 h; Potency, µM (titrated, usually from 46.1 µM), hits mostly activators; note: nearly all actives have a fitted effect of over 65% in size
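Galactose-induced alpha-syn yeast (OD600=0.02, raffinose-pregrown) + pinned cpd, 24 hr, 30 deg C; growth by BacTiter-Glo luminescence. Growth restoration scores as activation.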
Abeta yeast res = compounds reversing amyloid beta toxicity in yeast | yeast expressing A-beta42, growth rescue, OD600, 48 h; response scale: 0% DMSO, 100% iron-clioquinol control | Potency, µM (titrated, usually from 46.1 µM), actives largely listed as activators | hit rate 0.063% among 410,000 | AID 1347071; note: nearly all actives have a fitted effect of over 55% in size
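Yeast growth medium received pinned compounds, then yeast cells expressing toxic A-beta were added; plates incubated at 30 C for 48 hr. Growth read as absorbance at 600 nm, normalized to DMSO and equimolar FeCl3 plus clioquinol controls.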
A number is an active result. Calls come from the whole dose curve; as a rule, active = well fitted curve in the direction sought with a large enough effect; inconclusive = small, poorly fitted or top-dose-only effect, or another doubt; inactive = no such curve, though single readings can be large; an effect the other way counts as inactive or inconclusive.

Screening CCOc1cc(-c2ccc(OC(=O)c3ccc(C)cc3)c(OC)c2)cc(=O)c2c(C)oc(C)c12 returned FUS yeast rescue inconclusive, TDP43 rescue 17.8µM and Abeta yeast res inactive.
Screening Cc1ccc2nc(-c3ccc(Cl)cc3)c(Cc3ccccc3C(F)(F)F)n2c1 returned FUS yeast rescue inactive, TDP43 rescue inconclusive, aSyn yeast inh inactive and Abeta yeast res inactive.
`Cc1ccc(Cc2nc3ccccc3nc2SCC(=O)NCCC(C)C)cc1` gave FUS yeast rescue inactive, TDP43 rescue inconclusive and Abeta yeast res inactive.
C=CCOC(=O)C1=C(C)NC(=S)NC1/C=C/c1ccccc1 (stereo unspecified) was read as FUS yeast rescue inactive, TDP43 rescue inactive, Mito fusion yeast inactive, aSyn yeast inh inactive and Abeta yeast res inactive.
Screening CCCCSc1nsc(NC(C)=O)n1 returned FUS yeast rescue inactive, TDP43 rescue 13µM, Mito fusion yeast inactive and Abeta yeast res inactive.
`CC1(C(=O)N2CCC(Oc3cccnc3)CC2)CC1` gave FUS yeast rescue inactive.
CN(C)c1ccnc2sc(C(N)=O)c(N)c12 was read as FUS yeast rescue inactive, TDP43 rescue inactive, Mito fusion yeast inactive, aSyn yeast inh inactive and Abeta yeast res inactive.
Screening CCOc1ccc(NCc2nnc(SCc3ccc(Cl)cc3)n2-c2ccccc2)cc1 returned TDP43 rescue 25µM, Mito fusion yeast inactive, aSyn yeast inh inconclusive and Abeta yeast res inactive.
Screening Cc1cc(C)cc(OCc2cc(=O)n3cc(C)sc3n2)c1 returned FUS yeast rescue inactive, TDP43 rescue inactive and Abeta yeast res inactive.
For O=C(Nc1cccc2ccccc12)/C(Cl)=C/c1ccccc1 the results were FUS yeast rescue inactive, TDP43 rescue 16µM, Mito fusion yeast inconclusive, aSyn yeast inh inactive and Abeta yeast res inactive.
COc1ccc(OC)c(C(Cc2ccnc3ccccc23)Cc2ccnc3ccccc23)c1 was read as aSyn yeast inh inactive.
`CCO[C@@H]1OC(C(=O)Nc2ccccc2)=C[C@H](c2ccc(C(F)(F)F)cc2)[C@H]1CCCO` gave FUS yeast rescue inconclusive, TDP43 rescue 12.6µM, Mito fusion yeast inactive, aSyn yeast inh inactive and Abeta yeast res inconclusive.
Screening Cc1ccc(Sc2cnccc2C#N)cc1 returned FUS yeast rescue inactive, TDP43 rescue 12.6µM, Mito fusion yeast inactive, aSyn yeast inh inactive and Abeta yeast res inactive.
For CSc1nc2ccccc2n1Cc1cccc(F)c1 the results were FUS yeast rescue inactive, TDP43 rescue 18µM, Mito fusion yeast inactive, aSyn yeast inh inactive and Abeta yeast res inactive.
Screening O=C1C(=Cc2cccc(Cl)c2)CCc2ccccc21 returned FUS yeast rescue inactive, TDP43 rescue 20µM, aSyn yeast inh inactive and Abeta yeast res inactive.
Screening Cc1cc2n(n1)C(c1sccc1C)Nc1ccccc1-2 (stereo unspecified) returned FUS yeast rescue inactive, TDP43 rescue 18µM, Mito fusion yeast inactive, aSyn yeast inh inactive and Abeta yeast res inactive.
Screening COC(=O)c1ccc(NC(=O)CSc2nc(=O)[nH]c3c2CCCC3)cc1 returned FUS yeast rescue inactive, TDP43 rescue inconclusive and Abeta yeast res inactive.
Screening Cc1cc(Nc2cccc(Cl)c2)nc2ccc(NC(=O)c3cncc(Br)c3)cc12 returned FUS yeast rescue 31.6µM, TDP43 rescue 22.4µM and Abeta yeast res inactive.
For O=C(Nc1cc(C(F)(F)F)ccc1N1CCCC1)c1ccc2c(c1)OCO2 the results were FUS yeast rescue inactive, TDP43 rescue 17.8µM, Mito fusion yeast inactive, aSyn yeast inh inactive and Abeta yeast res inactive.
`COc1cccc(Nc2ccccc2C(=O)O)c1` gave FUS yeast rescue inactive, TDP43 rescue inactive, Mito fusion yeast inactive, aSyn yeast inh inactive and Abeta yeast res inactive.
COc1cc(/C=C/c2nc(-c3ccccc3O)n[nH]2)cc(OC)c1OC was read as TDP43 rescue 15.8µM, Mito fusion yeast inconclusive, aSyn yeast inh inactive and Abeta yeast res inactive.
Screening COC1=C(Nc2ccc(OC)cc2)C(=O)C(OC)=C(Nc2ccc(OC)cc2)C1=O returned FUS yeast rescue inactive, TDP43 rescue inactive, aSyn yeast inh inactive and Abeta yeast res inactive.
N#Cc1ccc(C2=CC(=O)C[C@H](c3ccc4c(c3)OCO4)C2)cc1 was read as FUS yeast rescue inconclusive, TDP43 rescue 17.8µM, Mito fusion yeast inactive, aSyn yeast inh inactive and Abeta yeast res inactive.
For O=S1(=O)c2c(cccc2N2CC[C@H](O)C2)OCCCN1C1CC1 the results were FUS yeast rescue inactive.
`O=S(=O)(c1cccc(-c2csc(N/N=C/c3ccco3)n2)c1)N1CCOCC1` gave FUS yeast rescue inconclusive, TDP43 rescue 15.8µM, Mito fusion yeast inactive, aSyn yeast inh inactive and Abeta yeast res inactive.
`O=C(O)c1[nH]c2ccc([N+](=O)[O-])cc2c1-c1ccccc1` gave FUS yeast rescue inactive, TDP43 rescue inactive, Mito fusion yeast inactive, aSyn yeast inh inactive and Abeta yeast res inconclusive.
Cc1cccc(C)c1-n1ncc(C(=O)NCc2ccc3c(c2)OCO3)c1C1CCN(C(=O)OC(C)(C)C)CC1 was read as FUS yeast rescue inactive, TDP43 rescue inactive and Abeta yeast res inactive.
For COc1cc(CN(C(=O)COc2ccc(Cl)cc2)c2ccccn2)cc(OC)c1OC the results were FUS yeast rescue inactive, TDP43 rescue inactive and Abeta yeast res inactive.
For COc1cccc(NC(=O)CN(C)C(=O)c2cccc(S(=O)(=O)N3c4ccccc4CC3C)c2)c1 (stereo unspecified) the results were FUS yeast rescue 22.4µM, TDP43 rescue inactive, Mito fusion yeast inactive, aSyn yeast inh inactive and Abeta yeast res inactive.
Screening Cc1ccc(CSc2nc3c(c(SCC(=O)O)n2)CCCC3)cc1 returned FUS yeast rescue inactive, TDP43 rescue 35.5µM, Mito fusion yeast inactive, aSyn yeast inh inactive and Abeta yeast res inactive.
CC(C)N(C(=O)[C@H]1C[C@H](CC(=O)NCc2cccc(C(F)(F)F)c2)C(=O)N2CCc3c([nH]c4ccc(Cl)cc34)[C@]12C)C(C)C was read as FUS yeast rescue inactive, TDP43 rescue 35µM, aSyn yeast inh inconclusive and Abeta yeast res inactive.
Screening CCC(C)c1ccccc1OCCn1c(CCNC(=O)C2CCCCC2)nc2ccccc21 (stereo unspecified) returned aSyn yeast inh inactive.
For COc1cccc(NC(=O)c2cc3c(-c4ccc(Cl)cc4)nn(C)c3s2)c1 the results were FUS yeast rescue inactive, TDP43 rescue inactive and Abeta yeast res inactive.
Screening O=C(Cc1cccs1)N(Cc1cccs1)C1(C(=O)NC2CCCC2)CCCCC1 returned FUS yeast rescue inactive, TDP43 rescue 20µM, Mito fusion yeast inactive, aSyn yeast inh inactive and Abeta yeast res inactive.
